# Source: PubChem BioAssay (Tox21)
# Values joined by “and” are separate entries in the source; they are usually repeats but may differ in a detail not shown here. Equal entries are not always repeated. Inconclusive results are not listed. Entries that show only a call come without a potency. Unmarked numbers belong to inactive results. Active and inactive are the calls of the source. Calls come from the whole dose curve; as a rule, active = well fitted cell-killing curve with a large enough effect in the repeat runs; inconclusive = weak or mixed curves, or effect the other way; inactive = flat fitted curve, though single readings scatter.
# How the values were obtained:
# [1] = cAMP Responsive Elements (CRE) small molecule antagonists, cell-based qHTS assay: qHTS cell viability counter screen (AID 2060913); note: nearly all actives have a fitted effect of over 40% in size
# Outline: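 Cytotoxicity read in the same wells as the CRE-bla HEK293T antagonist assay: after 3 h compound with 0.25 uM NKH477 final and 2 h beta-lactamase substrate, CellTiter-Glo luminescence measured.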
# [2] = cAMP Responsive Elements (CRE) small molecule agonists, cell-based qHTS assay: qHTS cell viability counter screen (AID 2060914);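 note: viability read after 3 h of compound exposure; nearly all actives have a fitted effect of over 50% in size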
# Outline: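 HEK 293T CRE-bla; DMEM + 10% dialyzed FBS, 25 mM HEPES; 18 h pre-incubation; compound 3 h, 37 °C/5% CO2; CellTiter-Glo added after reporter read; luminescence after 30 min RT.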
# Potency is the fitted concentration of half-maximal effect.
Compound,Potency [1],Potency [2],"viability change, negative = cytotoxic [1]","activity change, negative = cytotoxicity [2]"
OC(Cc1ccccc1Cl)(Cn1cncn1)C1(Cl)CC1 (configuration not stated),inactive,inactive,–,–
C=CCBr,inactive,inactive,–,–
C[C@H]1CCCC(=O)CCC/C=C/c2cc(O)cc(O)c2C(=O)O1,inactive,inactive,–,–
Nc1c(Br)cc([N+](=O)[O-])cc1[N+](=O)[O-],inactive,inactive,–,–
COP(=O)(NC(C)=O)SC (configuration not stated),inactive,inactive,–,–
C=CC(=O)OCCN(C)C,inactive,inactive,–,–
NNC(N)=O,inactive,inactive,–,–
CN(C)c1ccc(N=O)cc1,inactive,inactive,–,–
CC(C)(C)N(NC(=O)c1ccc(Cl)cc1)C(=O)c1ccccc1,inactive,inactive,–,–
CSCCCN=C=S,inactive,inactive,–,–
CCO[C@H]1O[C@@H]2OC3(C)CC[C@H]4[C@H](C)CC[C@@H]([C@H]1C)[C@@]24OO3,inactive,inactive,–,–
Cc1ccc2c(c1N)C(=O)c1ccccc1C2=O,inactive,inactive,–,–
CC(CC(C#N)(c1ccccc1)c1ccccc1)N(C)C (configuration not stated),inactive,inactive,–,–
CCNc1nc(NC(C)(C)C)nc(SC)n1,inactive,inactive,–,–
COc1ncc(F)c2nc(S(=O)(=O)Nc3c(F)cccc3F)nn12,inactive,inactive,–,–
CCCCCCCCOC(=O)c1ccccc1C(=O)OCCCCCCCC,inactive,inactive,–,–
COc1cc(N)c(Cl)cc1C(=O)NC1CN2CCC1CC2 (configuration not stated),inactive,inactive,–,–
FC(Cl)(Cl)C(F)(Cl)Cl,inactive,inactive,–,–
CCOP(=O)(O)C(N)=O,inactive,inactive,–,–
COC(=O)COc1ccc(Cl)cc1Cl,inactive,inactive,–,–
C[C@H](N)[C@H](O)c1ccc(O)c(O)c1,inactive,inactive,–,–
CCC(C)Nc1c([N+](=O)[O-])cc(C(C)(C)C)cc1[N+](=O)[O-] (configuration not stated),inactive,inactive,–,–
CN=C=S,inactive,inactive,–,–
Clc1cc(C(Cl)(Cl)Cl)cnc1Cl,inactive,inactive,–,–

Compound,Potency [1],Potency [2],"viability change, negative = cytotoxic [1]","activity change, negative = cytotoxicity [2]"
CC(=NC#N)N(C)Cc1ccc(Cl)nc1,inactive,inactive,–,–
COc1ccc(O)c(C(C)(C)C)c1,inactive,inactive,–,–
O=C(O)C1C2CCC(O2)C1C(=O)O (configuration not stated),inactive,inactive,–,–
Clc1cc(Cl)c(Cl)c(Cl)c1,inactive,inactive,–,–
COc1ccc(C(=O)c2c(C)n(CCN3CCOCC3)c3ccccc23)cc1,inactive,inactive,–,–
COc1cc(-c2ccc(N)c(OC)c2)ccc1N,inactive,inactive,–,–
CN(C)[C@@H]1C(=O)C(C(N)=O)=C(O)[C@@]2(O)C(=O)C3=C(O)c4c(O)ccc(Cl)c4[C@@](C)(O)[C@H]3C[C@@H]12,inactive,inactive,–,–
CCCCCCCCCCCCCCCC[n+]1ccccc1,57 µM (active) and 54.5 µM (active) and 56.2 µM (active),47.9 µM (active) [middle of 4 runs],–,–
CC(C)(C)NC[C@H](O)c1ccc(O)cc1Cl,inactive,inactive,–,–
N[C@@H]1C[C@H]1c1ccccc1,inactive,inactive,–,–
COCC(=O)N(c1c(C)cccc1C)C(C)C(=O)OC (configuration not stated),inactive,inactive,–,–
CN1C(=O)CN=C(c2ccccc2)c2cc([N+](=O)[O-])ccc21,inactive,inactive,–,–
CCOC(=O)/C=C(C)/C=C/C[C@@H](C)CCCC(C)C,inactive,inactive,–,–
C=C1CC[C@@]2(O)[C@H]3Cc4ccc(O)c5c4[C@@]2(CCN3CC2CC2)[C@H]1O5,inactive,inactive,–,–
Nc1ccc(Br)cc1,inactive,inactive,–,–
Oc1cccc(-c2ccccc2)c1,inactive,inactive,–,–
Cn1cc(C2=C(c3cn(C4CCN(Cc5ccccn5)CC4)c4ccccc34)C(=O)NC2=O)c2ccccc21,inactive,inactive,–,–
CCN(CC)C(=O)C(C)Oc1cccc2ccccc12 (configuration not stated),inactive,inactive,–,–
CNC(=O)N(C)c1nc2ccccc2s1,inactive,inactive,–,–
CCc1cc2c(s1)-n1c(C)nnc1CN=C2c1ccccc1Cl,inactive,inactive,–,–
Nc1ncn[nH]1,inactive,inactive,–,–
COc1cccc(C(=O)CCN[C@@H](C)[C@H](O)c2ccccc2)c1,inactive,inactive,–,–
[N-]=[N+]=[N-],inactive,inactive,–,–
CC(C)(C)C(=O)Cl,inactive,inactive,–,–

Compound,Potency [1],Potency [2],"viability change, negative = cytotoxic [1]","activity change, negative = cytotoxicity [2]"
CCCC[N+](CCCC)(CCCC)CCCC,inactive,inactive,–,–
CO[C@@H]1[C@H](OC(=O)NC(=O)CCl)CC[C@]2(CO2)[C@H]1[C@@]1(C)O[C@@H]1CC=C(C)C,–,–,9.39% [at 18.9 µM],13.5% [at 18.9 µM]
CN(N=O)C(N)=O,inactive,inactive,–,–
ClCc1ccccn1,inactive,inactive,–,–
CCCCOC(=O)c1ccccc1C(=O)OCc1ccccc1,inactive,inactive,–,–
COP(=S)(OC)Oc1ccc(SC)c(C)c1,inactive,inactive,–,–
CNC(=O)O/N=C(/CSC)C(C)(C)C,inactive,inactive,–,–
O=[N+]([O-])c1ccc(Cl)c(Cl)c1Cl,inactive,inactive,–,–
O=S(=O)(c1ccc(Cl)cc1)c1cc(Cl)c(Cl)cc1Cl,inactive,inactive,–,–
CCNc1nc(Cl)nc(NCC)n1,inactive,inactive,–,–
CCCCOCCOC(C)=O,inactive,inactive,–,–
NC(=O)CS(=O)C(c1ccccc1)c1ccccc1 (configuration not stated),inactive,inactive,–,–
N#Cc1c(Cl)c(Cl)c(Cl)c(C#N)c1Cl,inactive,inactive,–,–
O=c1[nH]c2cc(Cl)ccc2n1C1CCNCC1,inactive,inactive,–,–
CCOP(=O)(OCC)Oc1nc(Cl)c(Cl)cc1Cl,inactive,inactive,–,–
Cc1ncc(C[n+]2csc(CCO)c2C)c(N)n1,inactive,inactive,–,–
CCCSP(=O)(OCC)Oc1ccc(Br)cc1Cl (configuration not stated),inactive,inactive,–,–
Oc1cc(Cl)ccc1Oc1ccc(Cl)cc1Cl,44.3 µM (active),62.6 µM (active),–,–
CCOC(=O)OC1=C(c2cc(C)ccc2C)C(=O)NC12CCC(OC)CC2 (configuration not stated),inactive,inactive,–,–
Nc1c(Cl)cc([N+](=O)[O-])cc1Cl,inactive,inactive,–,–
O=C(CCl)c1ccccc1,inactive,inactive,–,–
COc1cc(C=O)cc2c1[C@H](COC(N)=O)[C@]1(OC(C)=O)ON2C[C@H]2[C@@H]1N2C(C)=O,inactive,inactive,–,–
Cc1cc(Cl)ccc1O[C@H](C)C(=O)O,inactive,inactive,–,–
CCOP(=S)(OCC)O/N=C(\C#N)c1ccccc1,inactive,inactive,–,–

Compound,Potency [1],Potency [2],"viability change, negative = cytotoxic [1]","activity change, negative = cytotoxicity [2]"
CC(Cc1ccccc1)N(C)Cc1ccco1 (configuration not stated),inactive,inactive,–,–
O=[N+]([O-])c1ccc(CCl)cc1,inactive,inactive,–,–
O=[N+]([O-])c1ccccc1-c1ccccc1,inactive,inactive,–,–
CC(O)CN(CC(C)O)CC(C)O (configuration not stated),inactive,inactive,–,–
CC(=O)C(Cl)(Cl)Cl,26.4 µM (active),inactive,–,–
N#CC(O)c1ccccc1 (configuration not stated),inactive,inactive,–,–
S=C=Nc1cccc2ccccc12,inactive,inactive,–,–
COCC(C)N(C(=O)CCl)c1c(C)csc1C (configuration not stated),inactive,inactive,–,–
CC(O)C#N (configuration not stated),inactive,inactive,–,–
O=C1NCN(c2ccccc2)C12CCN(CCCOc1ccc(F)cc1)CC2,inactive,inactive,–,–
NC(=O)C(Cl)(Cl)Cl,inactive,inactive,–,–
COC(=O)/C=C(\C)OP(=O)(OC)OC,inactive,inactive,–,–
BrCCBr,inactive,inactive,–,–
ClP(Cl)(Cl)(Cl)Cl,inactive,inactive,–,–
OP(O)c1ccccc1,inactive,inactive,–,–
CC(=O)O,inactive,inactive,–,–
CCCC1COC(Cn2cncn2)(c2ccc(Cl)cc2Cl)O1 (configuration not stated),inactive,inactive,–,–
Cc1ccc2nc3sc(=O)sc3nc2c1,–,–,10.1% [at 18.9 µM],-6.15% [at 18.9 µM]
CC(C)N(C(=O)COc1nnc(C(F)(F)F)s1)c1ccc(F)cc1,inactive,inactive,–,–
CCn1cc[n+](C)c1,inactive,inactive,–,–
CC1C=[C-]C=C1.[C-]#[O+].[C-]#[O+].[C-]#[O+].[Mn],inactive,inactive,–,–
C=CC(C)(CCC=C(C)C)OC(=O)c1ccccc1N (configuration not stated),inactive,inactive,–,–
Clc1ccccc1-c1ccccc1Cl,inactive,inactive,–,–
COC1CC(=C(c2cccs2)c2cccs2)C[N+](C)(C)C1 (configuration not stated),inactive,inactive,–,–

Compound,Potency [1],Potency [2],"viability change, negative = cytotoxic [1]","activity change, negative = cytotoxicity [2]"
CC(=[OH+])/C=C(/C)[O-].CC(=[OH+])/C=C(\C)[O-].CC(=[OH+])/C=C(\C)[O-].[Al],inactive,inactive,–,–
CCN(CCO)CCO,inactive,inactive,–,–
CC(Cl)CN(C)C (configuration not stated),inactive,inactive,–,–
O=C(C(Cl)(Cl)Cl)C(Cl)(Cl)Cl,inactive,inactive,–,–
O=c1[nH]c(=O)n(Cl)c(=O)n1Cl,inactive,inactive,–,–
Clc1ccc(-c2ccc(Cl)c(Cl)c2Cl)c(Cl)c1Cl,inactive,inactive,–,–
CN(C)C1CCCCC1,inactive,inactive,–,–
[Cl][Hg][c]1ccccc1,19.3 µM (active),30.6 µM (active),–,–
CC(C)CON=O,inactive,inactive,–,–
CCCC[N+]1(C)CCCCC1,inactive,inactive,–,–
[CH3][Sn]([CH3])([Cl])[Cl],inactive,inactive,–,–
O=C(NC(=O)c1c(F)cccc1F)Nc1cc(Cl)c(OC(F)(F)C(F)C(F)(F)F)cc1Cl (configuration not stated),inactive,inactive,–,–
C=CC(=O)[O][Sn]([CH2]CCC)([CH2]CCC)[CH2]CCC,8.63 µM (active),6.86 µM (active),–,–
Nc1ccc(Cl)cc1,inactive,inactive,–,–
CNC(=O)NC(O)C(Cl)(Cl)Cl (configuration not stated),inactive,inactive,–,–
CNC(=O)O/N=C/C(C)(C)SC,inactive,inactive,–,–
CS(=O)(=O)c1ccc(C(=O)C2C(=O)CCCC2=O)c(Cl)c1COCC(F)(F)F,inactive,inactive,–,–
O=C(N[C@H]1N=C(c2ccccc2F)c2cccc3c2N(CC3)C1=O)c1cc2ccccc2[nH]1,inactive,inactive,–,–
ClC1=C(Cl)[C@]2(Cl)[C@@H]3[C@@H](Cl)[C@H](Cl)C[C@@H]3[C@@]1(Cl)C2(Cl)Cl,inactive,inactive,–,–
O=[N+]([O-])c1cccc2cccnc12,inactive,inactive,–,–
